# Assay results taken from the supplement of paper PMC4894684.
# Where a name gives a salt, the structure may show the parent alone. ± gives the standard deviation of the averaged measurements.
# Tested on: Toxoplasma gondii RH (in HFF)
# Experiment: parasite growth relative to the screen mean (all compounds = 100%); higher = less inhibition of parasite growth
# Details: 5 µM; 72 h; oxygen 21 %
# Procedure, shortened: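 RH β-Gal–GFP Toxoplasma at MOI 1:5 was used to infect confluent human foreskin fibroblasts in 96-well plates within 2 h of pin-transferring compounds to 5 µM final. After 72 h at 21% O2, parasite number was determined by CPRG β-Gal assay against standard curves on the same plate. Growth is relative to the screen mean and averaged over two screens, with all compounds = 100%.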
row,SMILES,parasite growth [%]
1,Cn1c2c(c3ccccc31)CCNCC2,118 ± 15
2,COc1cc2c(cc1O)C(CCc1ccc(Cl)cc1)N(C)CC2 (stereo not drawn),58.7 ± 22
3,CN1[C@@H]2CC[C@H]1C[C@@H](OC(c1ccc(F)cc1)c1ccc(F)cc1)C2 [3α-Bis-(4-fluorophenyl) methoxytropane hydrochloride],40.3 ± 22
4,c1cc(Cc2cnc[nH]2)ccn1 [Immethridine dihydrobromide],133 ± 31
5,CNCCc1cnc[nH]1 [N α-Methylhistamine dihydrochloride],102 ± 1.5
6,"Clc1ccc(N2CCN(Cc3c[nH]c4ncccc34)CC2)cc1 [L-745,870 trihydrochloride]",72.9 ± 7.7
7,O=C(CCCN1CCC2(CC1)C(=O)N(Cc1cccc(F)c1)CN2c1ccccc1)c1ccc(F)cc1 [3'-Fluorobenzylspiperone maleate],< 0
8,CN1c2ccccc2C(NCCCCCCC(=O)O)c2ccc(Cl)cc2S1(=O)=O (stereo not drawn) [Tianeptine],98.7 ± 16
9,CN1CCC(c2c[nH]c3ccc(O)cc23)CC1,177 ± 16
10,O=C(CCCN1CCC2(CC1)C(=O)NCN2c1ccccc1)c1ccc(F)cc1 [Spiperone hydrochloride],99.8 ± 36
11,C[N+]1(C)CCc2cc3c(cc2[C@H]1[C@@H]1OC(=O)c2c1ccc1c2OCO1)OCO3 [(-)-Bicuculline methochloride],120 ± 37
12,C[C@@H](N)Cc1cnc[nH]1 [(R)-(-)- α-Methylhistamine dihydrobromide],107 ± 25
13,NC1(c2ccccc2Cl)CCCCC1=O (stereo not drawn) [Norketamine hydrochloride],86.9 ± 27
14,CC(=O)NCCc1c[nH]c2ccccc12 [N-Acetyltryptamine],146 ± 7.5
15,C[C@H](N)Cc1cnc[nH]1 [(S)-(+)-a-Methylhistamine dihydrobromide],113 ± 11
16,"C[N+]1(C)CCc2cc3c(cc2C1C1OC(=O)c2c1ccc1c2OCO1)OCO3 (single isomer, unassigned; (-)) [(-)-Bicuculline methobromide]",131 ± 20
17,CN(C)CCN(C)CCc1ccc(Cl)c(Cl)c1 [BD 1047 dihydrobromide],89.4 ± 30
18,Cc1nnc2n1-c1sc(CCC(=O)N3CCOCC3)cc1C(c1ccccc1Cl)=NC2,132 ± 22
19,CC(C)(C)NCC(O)COc1cccc2[nH]c(C#N)cc12 (stereo not drawn) [Cyanopindolol hemifumarate],130 ± 6.7

row,SMILES,parasite growth [%]
1,COc1ccc(CCN2CCC(Nc3nc4ccccc4n3Cc3ccc(F)cc3)CC2)cc1 [Astemizole],< 0
2,Fc1ccc(C(OCCN2CCN(C/C=C/c3ccccc3)CC2)c2ccc(F)cc2)cc1,32.9 ± 3.4
3,CCCOc1ccc2[nH]cc(C3=CCNCC3)c2n1,140 ± 5.8
4,"CN1CCc2cc3c(cc2C1C1OC(=O)c2c1ccc1c2OCO1)OCO3 (single isomer, unassigned; (+)) [(+)-Bicuculline]",141 ± 54
5,c1ccc2sc(C3(N4CCCCC4)CCCCC3)cc2c1 [BTCP maleate],64.9 ± 4.1
6,O=C(O)Cc1cccnc1C(=O)O [Homoquinolinic acid],85.7 ± 1.6
7,NC(C(=O)O)c1nn[nH]n1 (racemic) [(RS)-(Tetrazol-5-yl)glycine],146 ± 30
8,CCOC(=O)c1ncn2c1CN(C)C(=O)c1cc(N=[N+]=[N-])ccc1-2,60 ± 14
9,CCCN(CCC)[C@@H]1CCc2c(OC)cccc2[C@@H]1C [(+)-UH 232 maleate],115 ± 20
10,"c1ccc(CC(c2ccccc2)N2CCCCC2)cc1 (racemic) [(±)-1-(1,2-Diphenylethyl)piperidine maleate]",124 ± 20
11,CC(C)C[C@@H](N)C1(c2ccc(Cl)cc2)CCC1,111.4 ± 0.42
12,CCN1C[C@]2(COC(=O)c3ccccc3N3C(=O)C[C@H](C)C3=O)CC[C@H](OC)[C@@]34[C@@H]5C[C@H]6[C@H](OC)[C@@H]5[C@](O)(C[C@@H]6OC)[C@](O)([C@@H](OC)[C@H]23)[C@@H]14 [Methyllycaconitine citrate],83.1 ± 5.7
13,"BrC1C(Br)C(Br)C(Br)C(Br)C1Br (stereo not drawn) [1,2,3,4,5,6-Hexabromocyclohexane]",112 ± 29
14,Ic1cncc(OC[C@@H]2CCN2)c1,137 ± 16
15,S=C(NC1CCCCC1)N1CCC(c2cnc[nH]2)CC1 [Thioperamide],124 ± 20
16,O=c1[nH]oc2c1CCNC2 [THIP hydrochloride],119 ± 21
17,NC(N)=Nc1ccc2[nH]c3c(c2c1)C[C@@]1(O)[C@H]2Cc4ccc(O)c5c4[C@@]1(CCN2CC1CC1)[C@H]3O5 [GNTI dihydrochloride],124 ± 2.5
18,O=C1CN=C(c2cccc(Br)c2)c2oc3ccccc3c2N1,96 ± 4.5
19,O=C1NC(=O)c2c1c1c3ccccc3[nH]c1c1[nH]c3ccccc3c21 [Arcyriaflavin A],21.1 ± 14
